# SUMO Mot1 rescue – inhibitors of SUMOylation pathway: yeast Mot1-301 growth rescue | growth rescue, % at 18.8 µM | S. cerevisiae Mot1-301 growth rescue, ATP luminescence, 38.5C; percent above DMSO median, 100 means doubled | AID 2716 | hit rate 1% among 320,000;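 active means every valid replicate shows activation above 250% relative to neutral control wells; inactive means the rest, any valid replicate at or below 250%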;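 further: OY570 slx delta 5 strain wells were the positive control but not used for scaling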
# ATG4B inh – inhibitors of human ATG4B cysteine protease; Q9Y4P1; ATG4B cleavage of LC3-PLA2, NBD-HPC fluorescence, 1 h; inhibition, % at 8.33 µM; hit rate 0.51% among 340,000; in the data active means inhibition above about 40%
# Target sequence (Q9Y4P1 whole entry, looked up): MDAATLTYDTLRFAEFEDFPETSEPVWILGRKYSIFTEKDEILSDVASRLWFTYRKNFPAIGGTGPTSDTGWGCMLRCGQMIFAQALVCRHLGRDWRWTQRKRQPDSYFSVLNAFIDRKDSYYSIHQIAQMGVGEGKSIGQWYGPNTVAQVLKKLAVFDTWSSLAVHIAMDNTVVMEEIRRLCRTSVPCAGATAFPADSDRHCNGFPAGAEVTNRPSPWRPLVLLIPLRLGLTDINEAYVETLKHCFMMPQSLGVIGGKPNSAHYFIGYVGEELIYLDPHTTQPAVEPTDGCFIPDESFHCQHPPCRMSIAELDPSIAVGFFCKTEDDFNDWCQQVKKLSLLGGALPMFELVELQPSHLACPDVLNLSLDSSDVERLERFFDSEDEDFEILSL
# V-ATPase pH – yeast V-ATPase proton transport regulation by pHLuorin. S. cerevisiae, pHLuorin cytosolic pH fluorescence. response, % at 10 µM. hit rate 0.37% among 350,000. AID 504577; in the data active means response mostly above about 7.3%, no sharp cut-off; inactive means mostly below about 5.4%; further: actives read high
# Efflux pump mplx – blocks antifungal efflux pumps in multiplex yeast assay | hit rate 0.44% among 330,000 | inhibition, % at 10 µM | S. cerevisiae Candida pump triplex, Nile Red efflux;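 active means plate passing quality check with inhibition over a set limit, or well fluorescence over plate mean plus 4 SD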;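 further: Nile Red retained in pooled yeast measured as flow cytometry median fluorescence; 0% = buffer negative control and 100% = Enniatin B positive control; higher means more Nile Red kept so more efflux inhibition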
# AI-2 QS mod – Vibrio harveyi AI-2 quorum sensing modulation | Vibrio harveyi JMH597 AI-2 luminescence/OD600 ratio, 9 h; active compounds read low; strain lacks LuxN and CqsS sensors; 0 = neutral-control median | activity change, % at 7.5 µM | hit rate 0.4% among 300,000; in the data active means activity change below about -75%, passing the limit was not always enough;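 further: luminescence divided by OD600 gain over 9 h not by final OD600 alone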
# ATG4B conf – confirmation of human ATG4B inhibitors; inhibition, % at 8.33 µM; shares compounds with ATG4B inh; ATG4B protease fluorescent substrate cleavage assay; hit rate 92% among 320; in the data active means inhibition above about 39%
# PLA2 counter – counter-screen for ATG4B inhibitors: human phospholipase A2 | shares compounds with ATG4B inh | purified PLA2, NBD-C6-HPC fluorescence, 45 min | inhibition, % at 8.33 µM | hit rate 66% among 1,600; in the data active means inhibition above about 50%
# Target sequence (P04054 whole entry, looked up): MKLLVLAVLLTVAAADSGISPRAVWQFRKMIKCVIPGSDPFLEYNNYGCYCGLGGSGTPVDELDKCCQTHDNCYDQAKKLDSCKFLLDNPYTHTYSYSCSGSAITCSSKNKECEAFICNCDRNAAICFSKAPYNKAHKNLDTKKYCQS
# Numbers without * were called inactive; nt = no result shown; ! = not confirmed by another sample. Most compounds without a hit are left out; they make up all but 2.5% or so of the library.
SMILES,SUMO Mot1 rescue,ATG4B inh,V-ATPase pH,Efflux pump mplx,AI-2 QS mod,PLA2 counter,others
CC(=O)c1ccc(NC(=O)C(C)OC(=O)c2ccc(NS(=O)(=O)c3ccc(F)c(F)c3)cc2)cc1 (configuration not stated),-2.0,31.0,2.0,-0.2,34.3,nt,
CN(C)c1ccc(C2CNC(c3ccc(Cl)c([N+](=O)[O-])c3)c3[nH]c4ccccc4c32)cc1 (configuration not stated),-7.6,6.5,0.3,0.1,-26.3,nt,
O=C(NCc1ccccc1Cl)C1CCC(=O)N(C2CC2)C1 (configuration not stated),-0.4,1.8,4.9,0.2,29.5,nt,
CCOC(=O)c1cc(NC(=O)Nc2ccc(Br)cc2)c(C)nc1C,56.5,-20.0,1.1,0.1,39.3,nt,
CC(C)(C)c1ccc(OCCNC(=O)Cc2ccc(F)cc2)cc1,0.7,30.2,-0.1,-5.7,-2.5,nt,
CC1CCN(S(=O)(=O)c2ccc3c(c2)N(C)C(=O)CC(=O)N3C)CC1,243.0,-5.2,2.2,0.1,9.0,nt,
Nc1nc(SCC(=O)Nc2cccc(Oc3ccccc3)c2)n[nH]1,1.1,4.1,2.6,0.0,26.4,nt,
C/C(=N\NC(=O)c1cccc(N/N=C(\C)c2cc(O)ccc2O)c1)c1cc(O)ccc1O,6.9,46.4*,-3.8,0.0,100.3,78.0*,
O=C(NCCSCc1ccco1)Nc1cc(Cl)cc(Cl)c1,-2.4,46.2*,-1.2,0.0,33.1,62.0*,
O=[N+]([O-])c1nn(-c2ccc(Cl)cc2)n(O)c1=NCc1ccncc1,116.7,-1.9,0.5,0.0,38.5,nt,
COc1cccc(NC(=O)CN(C)C(=O)Cn2cnc3ccccc3c2=O)c1,254.8,-0.2,-0.5,0.1,-2.7,nt,
Cc1onc(-c2ccccc2)c1C(=O)N1CC(C)OC(C)C1 (configuration not stated),231.7,-2.2,2.4,0.0,10.2,nt,
C=CCN1C=CC(=O)[C@@H](OC(=O)Nc2ccc(Br)cc2)[C@H]1c1ccccc1Br,nt,nt,1.4,nt,nt,nt,
Cn1cccc1Cc1nnc(SCC(=O)N2CCCCCC2)n1-c1ccc(F)cc1,-1.8,-9.0,-1.9,-0.2,27.7,nt,
NCCc1nc(-c2ccccc2)cs1,5.0,7.0,0.8,0.0,1.6,nt,
CCCCCCCCOC(=O)c1c(CSC(=N)N)n(C)c2cc(Br)c(OC(C)=O)cc12,8.2,40.4*,-0.6,-0.1,29.2,4.7,ATG4B conf=64.8*
CC(C)N(Cc1ccccc1)C(=O)C1CCN(c2ncnc3c2nc2n3CCCCC2)CC1,-3.0,72.4*,3.2,-0.2,nt,75.7*,
C/C=C/c1ccc(OCCOc2cc(C=O)ccc2OC)c(OC)c1,21.2,46.8*,-0.4,0.2,24.2,48.2,
COc1ccc(C2(c3ccc(OC)cc3)NC(=O)N(CC(=O)N(C)C)C2=O)cc1,-14.6,-10.2,-1.6,0.0,-0.9,nt,
CCC1Nc2ncnc(N3CCN(c4ccccc4)CC3)c2N(Cc2ccc(C)cc2)C1=O (configuration not stated),-7.7,-14.2,-2.3,0.2,18.6,nt,
O=C(O)c1cc(-c2ccco2)nc2ccc(Br)cc12,-19.9,77.7*!,0.8,0.1,51.0,23.3,ATG4B conf=65.1*
COc1ccc(NC(=O)COC(=O)C2CCC(C(C)(C)C)CC2)c([N+](=O)[O-])c1 (configuration not stated),-0.3,4.4,-3.6,-0.4,11.9,nt,
O=C(O)/C=C/c1ccccc1Oc1ccc(Cl)cc1Cl,-14.6,41.4*,-0.5,0.0,6.8,10.7,ATG4B conf=68.3*
COc1ccccc1OCC(=O)NC1CCCc2ccccc21 (configuration not stated),-3.3,-2.5,-2.3,-0.1,13.0,nt,
Cc1ccc(CNc2ncnc3c2cnn3C2CCCCO2)cc1 (configuration not stated),nt,1.9,-1.6,nt,nt,nt,
SMILES,SUMO Mot1 rescue,ATG4B inh,V-ATPase pH,Efflux pump mplx,AI-2 QS mod,PLA2 counter,others
Cc1cc(C)cc(N(CC(=O)Nc2ccccc2-c2ccccc2)S(=O)(=O)c2ccccc2)c1,1.2,57.5*,2.6,0.0,21.4,13.8,
Cc1ccc(N2C(=O)c3cccc4c([N+](=O)[O-])ccc(c34)C2=O)c2cccnc12,8.4,-3.9,-58.2,0.1,18.4,nt,
Cc1ccc(-n2nnnc2SCC(=O)N2CCc3ccccc3C2)c(C)c1,7.8,43.8*,-1.1,0.8,47.6,46.1,
O=C1C(=O)c2c(C(=O)c3ccccc3)coc2-c2ccccc21,10.3,64.5*,0.6,-0.1,-47.5,88.8*,
CCOc1cc(/C=C2\C(=O)N(c3nc(-c4ccc(Br)cc4)cs3)N=C2c2ccccc2)ccc1O,368.2,53.5*,-4.6,0.2,22.0,46.7,ATG4B conf=66.5*
COc1cc([N+](=O)[O-])cc(/C=N/NC(=O)c2cc(-c3ccccc3)nc3ccccc23)c1O,-10.6,-2.6,-7.1,0.1,-7.9,nt,
O=[N+]([O-])c1ccc(N/N=C/c2c[nH]c3ccccc23)c(S(=O)(=O)Nc2ccc(Cl)cc2)c1,-6.7,42.3*,2.8,0.1,21.2,52.8*,
O=C(Nc1cccc(Cl)c1N1CCCC1)c1ccc(Br)o1,-20.7,56.1*,1.9,0.1,9.5,56.0*,
CCC(C)c1ccc(NC(=O)CN(C)CC(=O)Nc2cccc(OC)c2)cc1 (configuration not stated),-3.0,5.8,-0.9,0.1,-1.4,nt,
Cc1ccccc1S(=O)(=O)N1[C@@H](c2ccc(Br)cc2)C(C(=O)O)=CC[C@H]1c1ccc(Cl)cc1,nt,43.2*,-1.9,0.5,nt,46.8,ATG4B conf=46.3*
COc1cc(NC(=S)N2CCCCC2C)cc(OC)c1OC (configuration not stated),14.9,2.1,4.5,-0.4,18.6,nt,
Fc1ccc(Nc2nc(N/N=C/c3ccco3)nc(N3CCCCC3)n2)cc1,-8.3,63.9*,0.7,-0.1,18.7,77.6*,
COc1ccc(C2=CC3=C(Br)C(=O)C(C)(OC(=O)C4CCCC4)C(=O)C3=CO2)cc1 (configuration not stated),3.2,65.3*,1.1,-0.1,28.8,81.3*,
O=[N+]([O-])c1cc(CN2CCOCC2)c2cccnc2c1O,nt,0.8,nt,nt,nt,nt,
COC(=O)CCC(=O)OC1(C)C(=O)C2=COC(c3ccc(OC)cc3)=CC2=C(Br)C1=O (configuration not stated),-5.0,51.0*,nt,0.1,35.4,56.6*,
O=Cc1ccc(OCc2cccc(C(F)(F)F)c2)cc1O,67.1,56.6*,-2.0,-0.1,11.4,77.3*,
Cc1ccc(-c2ccc(/C=N/NC(=O)Cc3nnc(N)s3)o2)cc1Cl,10.5,67.6*,-4.4,0.0,7.0,76.8*,
Cc1ccc(C)c(S(=O)(=O)N2CCN(c3nc(CN4CCOCC4)nc4sc(C)c(C)c34)CC2)c1,49.7,52.2*,6.0,0.0,nt,69.5*,
COc1ccccc1C1CC(=O)Oc2cc(O)ccc21 (configuration not stated),nt,0.2,0.0,-0.3,nt,nt,
Cc1ccc(N(CC(=O)Nc2ccc(F)c(Cl)c2)S(=O)(=O)c2c(C)noc2C)cc1,1.1,40.6*,1.4,0.0,22.9,61.0*,
O=C(O)c1cc([N+](=O)[O-])ccc1NCc1ccccc1Cl,11.0,48.3*,-2.4,-0.1,21.2,45.3,ATG4B conf=63.8*
COc1ccc(C)cc1S(=O)(=O)N(CC(=O)Nc1cc([N+](=O)[O-])ccc1C)c1ccc(C)c(C)c1,50.9,77.5*,-4.0,-1.2,30.6,86.7*,

# Screening data deposited in PubChem BioAssay by several laboratories.
